Pf Dd2 inh – inhibitors of Plasmodium falciparum Dd2 growth; P. falciparum Dd2 growth, SYBR Green, 72 h; Potency, µM (series often up to 28.9 µM), for the others: at the highest dose activity, negative = inhibition, usual class: inhibitors; 120,000 tested, 4.3% active; AID 1347417; active = well fitted inhibition curve with a large enough effect;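 note: plate controls were DMSO vehicle for no effect and reference drug for full effect; nearly all actives have a fitted effect of over 65% in size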
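Readout: SYBR Green fluorescence, 485 nm excitation, 535 nm emission, after ~16 h lysis at 37C. Before that, Dd2-infected red cells (2.5% hematocrit) grew 72 h with compound, 29 uM top final concentration.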
The depositor's hits bear a star; i = inactive; [ ] = remark or other dose. This is one part of a sample in which hits are shown more often than they occur. Potency is the fitted concentration of half-maximal effect.

SMILES	Pf Dd2 inh
Cc1cc(C)n2nc(C(=O)N[C@H](c3ccccn3)C3CC(O)C3)nc2n1 (stereo partly drawn)	-10%
Cc1ccc(Cn2c(C3CCN(C(=O)c4cccc(C)c4)CC3)n[nH]c2=O)cc1	-28%
CCOC(=O)N1CCC(NC(=O)c2ccc3c(c2)N(Cc2cccc(C)c2)C(=O)c2ccccc2S3(=O)=O)CC1	11µM*
Cc1cc(F)ccc1OC1CN(Cc2cccnc2)C1	6.3µM*
CN1C(=O)CC(C(=O)O)C12CCN(Cc1nc(C(=O)O)co1)CC2 (stereo not drawn)	13%
CSc1ncccc1C(=O)N1CCc2nc[nH]c2C1	-3%
Cc1c(CC(=O)NC(C)C)c2c(n1Cc1ccc(F)cc1)CCCC2=O	i
CC(C)CN[C@@H]1C[C@H](Cn2cc(C3CC3)nn2)[C@@H](O)[C@H]1O	1%[44.1 µM]
Cc1ccc(NC(=O)Cn2nc(-c3ccc(F)cc3)c3cnc4ccc(C)cc4c32)cc1	46%
COc1ccc(NC(=O)Cn2c(C)cc3nc4n(c(=O)c32)CCC4)cc1OC	i
CCCNC(=O)Cc1csc2nc(C)c(-c3cc(C)n(-c4ccc(C)cc4)n3)c(=O)n12	i
O=C(CCc1ccccc1)N1CCC[C@H]1c1nc(-c2ccccc2Cl)no1	-6%
O=C(C1CN(c2cccc(Cl)c2)C(=O)N1)N1CCCC1 (stereo not drawn)	12%[44.1 µM]
CCn1nc(C(=O)N2CCCC3(CN(C)C(=O)O3)C2)cc1C (stereo not drawn)	-1%
O=C(Cc1ccsc1)N1CCC2(CC1)CN(c1ccncn1)CC2CO (stereo not drawn)	-15%
Cc1ccc(NC(=O)N2CCC3(CC2)Oc2ccccc2C(=O)N3Cc2ccc(F)cc2)cc1	11µM*
COc1ccc(N2CCN(C(=O)CSCc3ccc(C)cc3)CC2)cc1	-15%
Cc1ccc(S(=O)(=O)N2CCN(C3CCN(CCC(C)C)C3=O)CC2)cc1Cl (stereo not drawn)	4µM*
Cc1ccc(-c2c(C(=O)NCCc3ccc(Cl)cc3)oc(=O)c3ccccc23)cc1	-8%
COc1ccc(CNC(=O)C[C@@H]2C[C@H]3O[C@H](CNC(=O)NCc4ccccc4)[C@@H](O)[C@H]3O2)cc1	9%
COc1ccccc1Cc1nc(-c2nnn3c2COC(c2ccc(C)cc2)C3)no1 (stereo not drawn)	7.9µM*
CCOc1ccccc1NC(=O)Cn1c(-c2ccccc2)nc(C)cc1=O	1.6µM*
O=C(Cc1ccc(Cl)cc1)N1C[C@@H](CO)[C@H](c2ccccn2)C1	20%
CC(C)c1ccc(CC(=O)N2CCCc3ncc(C(=O)NCc4ccccc4)cc32)cc1	i
CCCC(=O)N1Cc2ccccc2CC2(CCN(Cc3ccc(NC(C)=O)cc3)C2)C1 (stereo not drawn)	-27%
SMILES	Pf Dd2 inh
CCc1ccc(NC(=O)CCc2c(C)nc3nc(-c4cc(OC)cc(OC)c4)nn3c2C)cc1	i
CCCNC(=O)N1CCCC1c1nc(CCOCC2CC2)no1 (stereo not drawn)	6%
CCOC(=O)c1c(S(=O)(=O)N2CCCC(C(=O)N3CCN(c4cc(C)ccc4C)CC3)C2)c(C)n(C)c1C (stereo not drawn)	1µM*
COc1ccccc1-n1c(=O)[nH]c2cccnc21	-16%[44.1 µM]
O=C(c1ccccc1OCC1CCCNC1)N1CCCCC1 (stereo not drawn)	-6%
C[C@H](C(=O)N1CCCC1)C1CC[C@@]2(C)Cc3sc(CS(=O)(=O)C(C)(C)C)nc3[C@@H](C)[C@@H]2[C@H]1O (stereo partly drawn)	-20%
COc1ccccc1-c1cn2c(n1)CO[C@@H](CNCc1ccc(F)cc1)C2	i
CC1=C(C(=O)Nc2ccc(C)cc2C)C(c2ccc[nH]2)n2ncnc2N1 (stereo not drawn)	29%
Cc1ccc(C)c(NC(=O)N2CCCC(c3noc(COc4ccccc4F)n3)C2)c1 (stereo not drawn)	i
Cc1ccsc1C(=O)N1CCC(O)(c2ccccc2)[C@H](N(C)C)C1 (stereo partly drawn)	i[5.79 µM]
CC(C)(C)c1ccc(C(=O)Nc2onc3c2CCCC3)cc1	7.9µM*
CNC(=O)N1CCC(Cc2ncc(C)n2CCOC)C1 (stereo not drawn)	2%
COc1cc(NC(=O)C2(Cc3cccnc3)CCCCC(=O)N2)cc(OC)c1 (stereo not drawn)	i
COc1nccnc1NC1CCN(C(=O)c2ccccc2C)CC1	i[5.79 µM]
O=C1NCc2ccccc2CC12CCCN2C/C=C/c1ccccc1 (stereo not drawn)	-25%
COC(=O)[C@@H]1Cc2c([nH]c3ccccc23)[C@H]2C[C@@H](NC3CC3)C[C@@H](c3ccc(F)cc3)N21	4.5µM*
O=C(NCC(F)F)C1CN(c2ccccc2)C(=O)N1 (stereo not drawn)	i
Cc1nccc(-c2ccccc2)c1C(=O)N1CCOCC1CC(=O)N(C)C (stereo not drawn)	-8%
COc1ccc2c(c1)OCC(CNC(=O)c1scc3c1OCCO3)C2 (stereo not drawn)	-19%
CC(C)Cc1nc(CN2C[C@@H]3CC[C@H](C2)N(Cc2ccccc2)C3)no1	10µM*
O=C(NCc1ccccc1)c1cnc2n1CCN(CCCc1ccccc1)CC2	21%[44.1 µM]
O=C(CCc1ccnc(N2CCCC2)c1)NCc1cccc(Cl)c1	4.5µM*
O=C(Nc1ccc(Cl)cc1)c1cc2c(-c3ccccc3)nn(-c3ccccc3)c2s1	1.1µM*
COc1cc(NC(=O)N[C@H]2CO[C@H]3[C@@H]2OC[C@@H]3Nc2nccc(C(C)(C)C)n2)cc(OC)c1	i
CCN(Cc1cnn(CC)c1)C(=O)C1COc2ccccc2C1 (stereo not drawn)	12%
SMILES	Pf Dd2 inh
CCn1cc(CN2CCC(N3C(=O)C4(CCCCC4)C3c3ccncc3)CC2)cn1 (stereo not drawn)	-4%
COc1ccc(N2CCOC3CCN(Cc4ccccn4)CC3C2=O)cc1 (stereo not drawn)	i
CS(=O)(=O)N(Cc1cccnc1)C1CN(C(=O)Nc2ccc3c(c2)OCCO3)C1	-11%
CCCCc1nn(CC(=O)N2CCN(c3ccccn3)CC2)c(=O)n1CC	-13%
CCOc1ccccc1CNC(=O)c1ccc2c(c1)sc1nc(-c3cccc(OC)c3)cn12	11µM*
COc1ccc2c(c1)c(CN1CC[C@H](CO)[C@H](N(C)C)C1)cn2C(C)C	-5%
CCc1noc(-c2cn(C3CCN(C(=O)c4sccc4C)C3)nn2)n1 (stereo not drawn)	-25%
O=C1Nc2ccccc2CC12CCCN2Cc1ccc(Cl)cc1 (stereo not drawn)	6%
Cc1noc(-c2ccn3c(CNC(=O)Cc4cccc(F)c4)nnc3c2)n1	-3%
O=C(C1c2ccccc2C(=O)N(Cc2ccccc2)C12CCCC2)N1CCCC1 (stereo not drawn)	-7%
COc1ccc(-n2nc(C3CCCN(C(=O)C(C)(C)C)C3)[nH]c2=O)cc1 (stereo not drawn)	i
NC(=O)[C@@H]1CCCN1C(=O)C1CCN(c2nc(-c3ccccc3)nc3c2CCC3)CC1	-20%
CN1CCC(CNc2nccc(C3(c4ccccc4Cl)CCNCC3)n2)C1 (stereo not drawn)	-7%
Cc1csc(NC(=O)c2nc3c(o2)CCN(Cc2cc(F)ccc2F)CC3)n1	-15%[44.1 µM]
O=C(NC[C@H]1O[C@@H](CO)[C@@H](O)[C@H]1N1CCCCC1)c1ccccc1	-23%[44.1 µM]
Cn1nccc1C(=O)N1CCC(Nc2cccnc2)C1 (stereo not drawn)	24%[5.79 µM]
Cc1ccccc1CC(=O)N(C)CC1CCOCC1	-10%
CN(CC1(C)CCOCC1)C(=O)c1c(F)cccc1Cl	-19%
CCOc1ccc(C(=O)Nc2ccc(NC(=O)c3ccccc3)cc2)cc1Br	56%
COc1ccc(CN2CCN(c3ncnc4sc5c(c34)CCCC5)CC2)cc1F	-25%
COC(=O)c1ccc2nc(C[C@@H]3C[C@@H](C(C)C)[C@H](CNCc4ccccc4O)C=C3C)[nH]c2c1	-12%
Cc1nc(N2CCC(NC(=O)c3ccsc3)CC2)cc(C(F)(F)F)n1	-7%
